DAX1 inh-1 = DAX1 (NR0B1) inhibitors on StAR promoter, primary screen, cell-based, luminescence, SF-1 (NR5A1), full-length DAX-1; HEK293T StAR-luciferase reporter, SF-1/DAX-1 repression relief; inhibition, % at 6.8 µM; 1.1% of 370,000 active;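 active = inhibition above the mean over all tested compounds plus 3 SD, cut at about 3.6% in these data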;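 also: higher inhibition means more luminescence from relief of DAX-1 repression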
AHR activator = AHR activators, primary screen, cell-based, luminescence, luciferase reporter, human. Aryl hydrocarbon receptor (Homo sapiens), P35869. AHR-responsive luciferase reporter cells. activation, % at 5 µM. 2.5% of 320,000 active; in the data active = activation above about 47%
Target sequence (P35869 whole entry, looked up): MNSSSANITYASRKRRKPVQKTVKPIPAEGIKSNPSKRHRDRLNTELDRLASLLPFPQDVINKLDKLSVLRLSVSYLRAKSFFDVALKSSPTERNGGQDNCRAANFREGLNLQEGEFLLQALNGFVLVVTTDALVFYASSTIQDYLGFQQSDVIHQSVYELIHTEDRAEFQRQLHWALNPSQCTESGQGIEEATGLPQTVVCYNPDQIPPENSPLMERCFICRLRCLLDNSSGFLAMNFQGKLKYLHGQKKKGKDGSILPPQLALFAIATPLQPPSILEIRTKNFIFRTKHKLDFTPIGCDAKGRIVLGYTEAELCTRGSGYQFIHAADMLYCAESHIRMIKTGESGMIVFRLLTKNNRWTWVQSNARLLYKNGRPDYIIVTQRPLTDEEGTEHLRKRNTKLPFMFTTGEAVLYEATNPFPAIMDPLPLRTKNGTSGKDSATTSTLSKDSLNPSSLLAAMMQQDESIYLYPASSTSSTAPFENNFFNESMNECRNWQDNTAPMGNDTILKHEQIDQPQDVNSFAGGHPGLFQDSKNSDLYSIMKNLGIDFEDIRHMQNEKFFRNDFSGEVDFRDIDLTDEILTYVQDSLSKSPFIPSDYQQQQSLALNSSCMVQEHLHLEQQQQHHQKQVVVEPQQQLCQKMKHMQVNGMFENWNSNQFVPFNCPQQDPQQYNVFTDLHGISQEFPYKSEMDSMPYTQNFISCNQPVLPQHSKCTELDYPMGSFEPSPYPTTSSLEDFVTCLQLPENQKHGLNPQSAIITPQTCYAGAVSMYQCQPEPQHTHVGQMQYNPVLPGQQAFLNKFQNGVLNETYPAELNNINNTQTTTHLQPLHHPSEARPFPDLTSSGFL
DAX1 inh-2 = DAX1 (NR0B1) inhibitors, primary screen, cell-based, HEK293, Gal4-DAX1, luciferase luminescence | Nuclear receptor subfamily 0 group B member 1 (Homo sapiens), P51843 | HEK293 Gal4-DAX1 luciferase reporter | inhibition, % at 6.75 µM | 0.99% of 340,000 active | AID 504766, 2011;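 active = inhibition above the mean over all tested compounds plus 3 SD, cut at about 4.2% in these data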;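 also: inhibition shows as a rise in luminescence from relieved DAX1 repression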
hgDAF-12 ag = H. glycines DAF-12 receptor agonists, primary screen, cell-based, luminescence, HEK293, GAL4 fusion, UAS-luciferase. Nuclear hormone receptor DAF-12 (Heterodera glycines), GAL4 fusion. HEK293 GAL4-hgDAF12 UAS-luciferase reporter, agonist luminescence; normalized to butyrate control. activation, % at 6.8 µM. 1.8% of 370,000 active;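 active = activation above a cutoff set at the mean of all screened compounds plus 3 SD, cut at about 10% in these data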
hcDAF-12 act = H. contortus DAF-12 nuclear receptor activators, primary screen, cell-based, luminescence, HEK293, lit1-tk-luc reporter. HEK293 hcDAF-12 lit1-tk-luc reporter; 0% DMSO, 100% Δ7-dafachronic acid. activation, % at 6.8 µM. 1.4% of 370,000 active. AID 652067, 2013;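 active = activation above the mean of all tested compounds plus 3 SD, cut at about 5.5% in these data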
ssDAF-12 act = S. stercoralis DAF-12 nuclear receptor activators, primary screen, cell-based, luminescence, HEK293, GRIP1 co-expression, lit1-tk-luc; HEK293 ssDAF-12/GRIP1 lit1-tk-luc reporter; % of 3 µM dafachronic acid response; Nuclear hormone receptor DAF-12 (Strongyloides stercoralis); AID 652126, 2013; activation, % at 6.8 µM; 1% of 370,000 active;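 active = activation above the mean over all tested compounds plus 3 SD, cut at about 0.9% in these data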
DAX1 inh confirm = DAX1 (NR0B1) inhibitors relieving SF-1 repression, confirmation, cell-based, luminescence, HEK293T, full-length DAX-1, SF-1 activated StAR promoter; shares compounds with DAX1 inh-1; HEK293T StAR-promoter luciferase reporter, SF-1/DAX-1 repression; 87% of 2,400 active; AID 652134, 2013; inhibition, % at 6.8 µM;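 active = inhibition above the average of every tested compound plus 3 SD, cut at about 3.8% in these data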
SF1 AF2mut Luc = StAR reporter signal changes without DAX1, counter-screen for DAX1 inhibitor project, cell-based, luminescence, AF-2 mutant SF-1, transactivation; shares compounds with DAX1 inh-1; HEK293 StAR-luciferase, SF-1 AF2 mutant; inhibition, % at 6.8 µM; 78% of 2,400 active; AID 652136, 2013;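 active = inhibition above the mean of all tested compounds plus 3 SD, cut at about 3% in these data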
LXR ag = LXR agonists, Gal4 luciferase reporter, confirmation, counter-screen for hcDAF-12 agonist project, cell-based, luminescence, HEK293, H. contortus campaign; shares compounds with hcDAF-12 act; HEK293 Gal4-LXR tk-luc reporter, 24 h; normalized: DMSO 0%, positive control 100%; activation, % at 6.8 µM; 3,400 tested, under 10 active;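 active = mean percent activation of the reporter above a cutoff set as the average over tested compounds plus their standard deviation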
hcDAF12 ag = H. contortus DAF-12 receptor agonists, confirmation, cell-based, luminescence, HEK293, lit1-tk-luc, triplicate | 61% of 3,400 active | HEK293 hcDAF-12 lit1-tk-luc reporter; % of Δ7-dafachronic acid response | activation, % at 6.8 µM | shares compounds with hcDAF-12 act;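 active = mean activation across triplicate tests above the threshold derived from the earlier primary screen, cut at about 5.5% in these data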
hgDAF12 ag = H. glycines DAF-12 receptor agonists, confirmation, cell-based, luminescence, HEK293, GAL4-LBD fusion; activation, % at 6.8 µM; 80% of 3,300 active; shares compounds with hgDAF-12 ag; HEK293 GAL4-hgDAF12 luciferase reporter, agonist mode; percent of butyrate response;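 active = mean activation over triplicate wells above the hit cutoff derived from the earlier primary screen, cut at about 11% in these data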
LXRb DAF12 ctr = LXR agonists, Gal4 luciferase reporter, confirmation, counter-screen for hgDAF-12 agonist project, cell-based, luminescence, HEK293, H. glycines campaign | shares compounds with hgDAF-12 ag | 24 h | activation, % at 6.8 µM | 3,300 tested, under 10 active | AID 743051, 2013;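 active = mean activation of the triplicate above a set limit carried over from the primary screen, none filed active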
Each line names hits and unclear results; the compound was inactive in the other large screens (follow-up assays come after a bar, where shown). Hits are enriched below; roughly 5.7% of the tested compounds scored in any of these assays.

O=C1C(=Cc2ccccc2Cl)CCc2ccccc21	DAX1 inh-1 6.5, hgDAF-12 ag 23, hcDAF-12 act 10 (no result: AHR activator, DAX1 inh-2) | DAX1 inh confirm 6.7 | SF1 AF2mut Luc inactive | LXR ag inactive | hcDAF12 ag 5.9 | hgDAF12 ag 16 | LXRb DAF12 ctr inactive
O=C1C(=Cc2ccc(F)cc2)CCc2ccccc21	DAX1 inh-1 9.5, hgDAF-12 ag 22, hcDAF-12 act 7.9 (no result: AHR activator, DAX1 inh-2) | DAX1 inh confirm 7.4 | SF1 AF2mut Luc 3.3 | LXR ag inactive | hcDAF12 ag inactive | hgDAF12 ag 17 | LXRb DAF12 ctr inactive
c1ccc2c(-c3c[nH]c4ccccc34)c3ccccc3nc2c1	none
CC(C)C[C@H](NC(=O)OCC1c2ccccc2-c2ccccc21)C(=O)O	DAX1 inh-1 5.8, hgDAF-12 ag 15.9 (no result: AHR activator) | DAX1 inh confirm 6.6 | SF1 AF2mut Luc 5.8 | hgDAF12 ag 11.8 | LXRb DAF12 ctr inactive
C#CCN(C[C@H]1[C@H](OC(=O)NCc2ccccc2)[C@H](OC(=O)NCc2ccccc2)C[C@H]2C(=O)N(c3ccccc3)C(=O)[C@@H]12)S(=O)(=O)c1ccc(C)cc1	none (no result: AHR activator)
Cc1ccc2c(CN(C)Cc3ccccc3)cc(=O)oc2c1	DAX1 inh-1 6.8, hgDAF-12 ag 13.5 (no result: AHR activator, DAX1 inh-2) | DAX1 inh confirm 6.0 | SF1 AF2mut Luc inactive | hgDAF12 ag 10.7 | LXRb DAF12 ctr inactive
CS(=O)(=O)c1ccc(Nc2nc(C(N)c3ccccc3)cs2)cc1 (stereo not drawn)	none (no result: AHR activator, DAX1 inh-2)
CCc1nc(SCC(=O)N2CC(=O)Nc3ccccc32)c2c(C)c(C)sc2n1	none
Cc1ccc(N(C(=O)CS(=O)CC(=O)Nc2ccc(F)cc2)C(C)C(=O)NC(C)(C)C)cc1 (stereo not drawn)	none
O=C(c1cc(-c2ccccc2)on1)N1CCCC1	DAX1 inh-1 6.1, hgDAF-12 ag 14, ssDAF-12 act 1.3 | DAX1 inh confirm 11 | SF1 AF2mut Luc 4.5 | hgDAF12 ag 15 | LXRb DAF12 ctr inactive
NS(=O)(=O)c1ccc(CCNC(=O)CCC(=O)c2cccs2)cc1	none
Cc1ccc(/C=N/N=C/c2ccc(C)s2)s1	DAX1 inh-1 5.1, hgDAF-12 ag 18, hcDAF-12 act 9.1 | DAX1 inh confirm 19 | SF1 AF2mut Luc 7.7 | LXR ag inactive | hcDAF12 ag 8.2 | hgDAF12 ag 21 | LXRb DAF12 ctr inactive
C=CCNc1ncnc2c1cnn2-c1ccc(Cl)cc1	DAX1 inh-1 8.8, hgDAF-12 ag 15 | DAX1 inh confirm 16 | SF1 AF2mut Luc 8.1 | hgDAF12 ag 27 | LXRb DAF12 ctr inactive
COc1cc(/C=C/C(=O)Nc2cccc(S(=O)(=O)NC3=NCCCCC3)c2)ccc1OCC#N	none
Cc1cccc(C)c1N1C(=O)c2ccccc2NC(=O)C1C(=O)Nc1ccc2c(c1)OCCO2 (stereo not drawn)	none (no result: AHR activator, DAX1 inh-2)
Cc1ccc(C(=O)CSc2cc(C)[nH]c(=O)n2)cc1	DAX1 inh-1 12, DAX1 inh-2 5.0, hgDAF-12 ag 15 | DAX1 inh confirm 11 | SF1 AF2mut Luc 8.3 | hgDAF12 ag 16 | LXRb DAF12 ctr inactive
CCOC(=O)c1ccc(Oc2cc(C)nc(Cl)n2)cc1	none
COc1ccccc1C=C1CCc2ccccc2C1=O	DAX1 inh-1 8.6, hgDAF-12 ag 18, hcDAF-12 act 7.2 (no result: AHR activator, DAX1 inh-2) | DAX1 inh confirm 3.9 | SF1 AF2mut Luc inactive | LXR ag inactive | hcDAF12 ag 7.5 | hgDAF12 ag 13 | LXRb DAF12 ctr inactive
Cc1ccnc(NC(=O)c2cccc(S(=O)(=O)N3CCCc4ccccc43)c2)c1	DAX1 inh-1 7.7, hgDAF-12 ag 13 | DAX1 inh confirm 9.1 | SF1 AF2mut Luc 6.4 | hgDAF12 ag 12 | LXRb DAF12 ctr inactive
O=C(COc1coc(CN2CCN(Cc3ccccc3)CC2)cc1=O)Nc1ccccc1	none
COc1cc(C(=O)OC(C)C(=O)NC(=O)NC2CCCCC2)ccc1OC(F)F (stereo not drawn)	none
CCOc1ccccc1N(C)C(=O)c1cn(C)c(=O)c2ccccc12	none
S=C(NCCc1ccccc1)NCCc1ccccc1	none
Cc1nc2nc(SCc3nc4ccccc4[nH]3)[nH]c2cc1Br	none (no result: DAX1 inh-2)
CN1c2ccsc2/C(=N/NC(=O)c2c(F)cccc2F)CS1(=O)=O	none
CC1CCN(C(=O)c2ccc(-c3ccccc3Cl)o2)CC1	DAX1 inh-1 17, hgDAF-12 ag 16 | DAX1 inh confirm 14 | SF1 AF2mut Luc 8.6 | hgDAF12 ag 13 | LXRb DAF12 ctr inactive
Nc1c(-c2ccccc2)cnc2c(-c3ccccc3)cnn12	DAX1 inh-1 4.9, DAX1 inh-2 4.8, hgDAF-12 ag 20, hcDAF-12 act 11, ssDAF-12 act 1.3 | DAX1 inh confirm 14 | SF1 AF2mut Luc 3.6 | LXR ag inactive | hcDAF12 ag 9.3 | hgDAF12 ag 11 | LXRb DAF12 ctr inactive
